Laboratory results published in PubChem BioAssay AID651863 (Broad Institute, 2012).
Entries with a potency or affinity are not part of this list. The source made the active and inactive calls.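 Rule for the calls: active = compounds whose fitted half-maximal cell-killing dose is at most twice the top tested dose; inconclusive = flat curve with 30 to 70 percent signal loss, or poor fit; inactive = the rest.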

Experiment: HEK293T cell cytotoxicity, dose response, cytotoxicity control, luminescence plate reader, powder samples, set 4 (AID 651863)
Conditions: HEK293T viability, CellTiter-Glo ATP luminescence, 48 h; series mostly up to 26 µM

SMILES	outcome
COC(=O)[C@H]1CCCC[C@H]1C(=O)N1CCc2ccccc2[C@H]1CN1C(=O)c2ccccc2C1=O	inactive
O=C(NC[C@@H]1c2ccccc2CCN1C(=O)[C@@H]1CCCC[C@@H]1C(=O)O)c1ccccc1CO	inactive
Cc1cc(C)c(S(=O)(=O)Nc2nc(NCCO)nc3ccccc23)c(C)c1	inactive
O=C(O)c1ccccc1C(=O)N1CCc2ccccc2C1CN1C(=O)c2ccccc2C1=O (configuration not stated)	inactive
O=C(O)C1CCCCC1C(=O)Nc1ccccc1CN1C(=O)c2ccccc2C1=O (configuration not stated)	inactive
O=C(NCCc1ccccc1)c1ccccc1C(=O)NC[C@@H]1c2ccccc2CCN1C(=O)C1CCCCC1C(=O)O (some centres not stated)	inactive
CCOC(=O)Cc1nc(NS(=O)(=O)c2c(C)cc(C)cc2C)c2ccccc2n1	inactive
CCOC(=O)C(C(=O)OCC)c1nc(NS(=O)(=O)c2c(C)cc(C)cc2C)c2ccccc2n1	inactive
O=C(O)[C@H]1C2C=CC(C2)[C@H]1C(=O)N1CCc2ccccc2C1CN1C(=O)c2ccccc2C1=O (some centres not stated)	inactive
C=CC(=O)NC[C@@H]1c2ccccc2CCN1C(=O)[C@@H]1CCCC[C@@H]1C(=O)O	inactive
O=C(O)C1CCCCC1C(=O)N1CCc2ccccc2[C@H]1C(=O)NCCc1ccccc1 (some centres not stated)	inactive
NC(=O)c1ccccc1C(=O)NC[C@@H]1c2ccccc2CCN1C(=O)[C@@H]1CCCC[C@@H]1C(=O)O	inactive
O=C(O)C1CCCCC1C(=O)N1CCc2ccccc2C1CN1C(=O)Cc2ccccc2C1=O (configuration not stated)	inactive
Cc1cc(C)c(S(=O)(=O)Nc2nc(C(C(=O)OC(C)C)C(=O)C(F)(F)F)nc3ccccc23)c(C)c1 (configuration not stated)	inactive
NC(=O)[C@H]1CCCC[C@H]1C(=O)N1CCc2ccccc2[C@H]1CN1C(=O)c2ccccc2C1=O	inactive
O=C(O)c1ccccc1C(=O)NC[C@@H]1c2ccccc2CCN1C(=O)[C@@H]1CCCC[C@@H]1C(=O)O	inactive

SMILES	outcome
O=C(NCCCN1CCOCC1)c1ccccc1C(=O)NC[C@@H]1c2ccccc2CCN1C(=O)C1CCCCC1C(=O)O (some centres not stated)	inactive
Cc1ccc(S(=O)(=O)Nc2cc(C(C(=O)OC(C)C)C(=O)C(F)(F)F)c(O)c3ccccc23)cc1 (configuration not stated)	inactive
O=C(O)[C@H]1CCCC[C@H]1C(=O)N1CCc2ccccc2[C@H]1CNc1nc(Cl)nc2ccccc12	inactive
O=C(Cc1ccccc1)NC[C@@H]1c2ccccc2CCN1C(=O)[C@@H]1CCCC[C@@H]1C(=O)O	inactive
O=C1c2ccccc2C(=O)N1C[C@H]1NCCc2ccccc21	inactive
O=C(O)C1CCCCC1C(=O)N1CCCCC1CN1C(=O)c2ccccc2C1=O (configuration not stated)	inactive
COC(=O)CNc1nc(NS(=O)(=O)c2c(C)cc(C)cc2C)c2ccccc2n1	inactive
O=C(O)[C@H]1CCCC[C@H]1C(=O)N1CCc2ccccc2[C@H]1CNS(=O)(=O)c1ccc([N+](=O)[O-])cc1	inactive
Cc1ccc(S(=O)(=O)NC(=O)[C@@H]2c3ccccc3CCN2C(=O)[C@@H]2CCCC[C@@H]2C(=O)O)cc1	inactive
O=C(O)CCC(=O)N1CCc2ccccc2C1CN1C(=O)c2ccccc2C1=O (configuration not stated)	inactive
Cc1ccc(S(=O)(=O)NC[C@@H]2c3ccccc3CCN2C(=O)[C@@H]2CCCC[C@@H]2C(=O)O)c(C)c1	inactive
O=C(O)[C@H]1CCCC[C@H]1C(=O)NC(CN1C(=O)c2ccccc2C1=O)c1ccccc1 (some centres not stated)	inactive
Cc1cc(C)c(S(=O)(=O)Nc2cc(C(C(=O)OC(C)C)C(=O)C(F)(F)F)c(O)c3ccccc23)c(C)c1 (configuration not stated)	inactive
O=C(O)[C@@H]1CCCN1C(=O)N1CCc2ccccc2[C@H]1CN1C(=O)c2ccccc2C1=O	inactive
O=C(O)/C=C\C(=O)N1CCc2ccccc2C1CN1C(=O)c2ccccc2C1=O (configuration not stated)	inactive
O=C(O)[C@H]1CCCC[C@H]1C(=O)N1CCc2ccccc2C1CCN1C(=O)c2ccccc2C1=O (some centres not stated)	inactive
